About 7,900 targets were measured; listed, in parts, are those with a hit and a random draw of the rest. About 0.6% of all pairs of compound and target were hits.

Chain of UniProt Q9UHB9 (Q9UHB9 whole entry, looked up): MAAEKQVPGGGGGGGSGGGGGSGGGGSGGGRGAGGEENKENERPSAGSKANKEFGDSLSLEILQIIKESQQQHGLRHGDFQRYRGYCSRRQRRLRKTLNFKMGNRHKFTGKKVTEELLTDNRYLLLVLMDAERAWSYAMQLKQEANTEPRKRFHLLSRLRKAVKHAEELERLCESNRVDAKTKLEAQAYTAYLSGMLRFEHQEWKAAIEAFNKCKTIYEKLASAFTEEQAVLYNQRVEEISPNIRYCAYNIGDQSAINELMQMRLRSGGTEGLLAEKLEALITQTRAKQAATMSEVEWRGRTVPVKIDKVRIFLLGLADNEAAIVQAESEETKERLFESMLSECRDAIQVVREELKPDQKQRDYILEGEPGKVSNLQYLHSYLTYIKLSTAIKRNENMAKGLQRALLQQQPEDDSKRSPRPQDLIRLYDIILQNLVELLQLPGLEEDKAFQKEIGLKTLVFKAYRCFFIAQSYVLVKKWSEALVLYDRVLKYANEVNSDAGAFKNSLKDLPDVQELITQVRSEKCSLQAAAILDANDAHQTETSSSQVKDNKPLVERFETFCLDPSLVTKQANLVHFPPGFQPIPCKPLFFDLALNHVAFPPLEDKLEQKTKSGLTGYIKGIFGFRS
Chain of UniProt Q92797 (Q92797 whole entry, looked up): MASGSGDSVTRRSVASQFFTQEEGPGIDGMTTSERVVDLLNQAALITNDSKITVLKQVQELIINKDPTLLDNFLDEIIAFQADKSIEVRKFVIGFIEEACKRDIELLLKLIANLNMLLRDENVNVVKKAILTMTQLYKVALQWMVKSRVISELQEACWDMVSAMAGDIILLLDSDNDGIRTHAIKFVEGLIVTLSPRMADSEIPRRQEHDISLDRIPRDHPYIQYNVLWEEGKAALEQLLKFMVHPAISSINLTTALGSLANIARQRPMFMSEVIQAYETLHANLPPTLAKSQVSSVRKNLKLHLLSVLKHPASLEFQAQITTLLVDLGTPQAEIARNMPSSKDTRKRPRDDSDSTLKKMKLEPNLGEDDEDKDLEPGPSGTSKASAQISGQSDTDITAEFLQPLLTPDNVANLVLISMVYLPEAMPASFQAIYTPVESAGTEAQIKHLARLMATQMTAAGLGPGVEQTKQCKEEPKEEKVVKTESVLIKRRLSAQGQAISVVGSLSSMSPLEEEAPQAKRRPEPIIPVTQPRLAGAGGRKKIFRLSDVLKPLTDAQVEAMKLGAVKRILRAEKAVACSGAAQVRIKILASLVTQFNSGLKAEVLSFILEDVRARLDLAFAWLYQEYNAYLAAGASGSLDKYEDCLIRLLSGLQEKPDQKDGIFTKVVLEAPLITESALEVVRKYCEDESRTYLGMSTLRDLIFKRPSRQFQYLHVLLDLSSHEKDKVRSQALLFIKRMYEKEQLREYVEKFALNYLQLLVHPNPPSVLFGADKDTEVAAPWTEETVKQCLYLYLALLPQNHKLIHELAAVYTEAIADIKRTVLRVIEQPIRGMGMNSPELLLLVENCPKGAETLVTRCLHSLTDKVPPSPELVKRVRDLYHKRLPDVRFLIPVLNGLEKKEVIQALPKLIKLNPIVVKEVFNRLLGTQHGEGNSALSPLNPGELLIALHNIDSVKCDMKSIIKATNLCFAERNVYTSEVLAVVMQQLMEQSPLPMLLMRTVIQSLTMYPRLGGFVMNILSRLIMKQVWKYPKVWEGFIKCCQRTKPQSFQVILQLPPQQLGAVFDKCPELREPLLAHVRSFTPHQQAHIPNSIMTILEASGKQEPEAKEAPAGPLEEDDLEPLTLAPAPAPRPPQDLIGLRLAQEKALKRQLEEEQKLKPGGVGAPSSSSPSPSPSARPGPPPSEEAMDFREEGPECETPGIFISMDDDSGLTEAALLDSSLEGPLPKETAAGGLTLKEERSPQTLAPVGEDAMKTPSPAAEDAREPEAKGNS
Chain of UniProt Q99523 (Q99523 whole entry, looked up): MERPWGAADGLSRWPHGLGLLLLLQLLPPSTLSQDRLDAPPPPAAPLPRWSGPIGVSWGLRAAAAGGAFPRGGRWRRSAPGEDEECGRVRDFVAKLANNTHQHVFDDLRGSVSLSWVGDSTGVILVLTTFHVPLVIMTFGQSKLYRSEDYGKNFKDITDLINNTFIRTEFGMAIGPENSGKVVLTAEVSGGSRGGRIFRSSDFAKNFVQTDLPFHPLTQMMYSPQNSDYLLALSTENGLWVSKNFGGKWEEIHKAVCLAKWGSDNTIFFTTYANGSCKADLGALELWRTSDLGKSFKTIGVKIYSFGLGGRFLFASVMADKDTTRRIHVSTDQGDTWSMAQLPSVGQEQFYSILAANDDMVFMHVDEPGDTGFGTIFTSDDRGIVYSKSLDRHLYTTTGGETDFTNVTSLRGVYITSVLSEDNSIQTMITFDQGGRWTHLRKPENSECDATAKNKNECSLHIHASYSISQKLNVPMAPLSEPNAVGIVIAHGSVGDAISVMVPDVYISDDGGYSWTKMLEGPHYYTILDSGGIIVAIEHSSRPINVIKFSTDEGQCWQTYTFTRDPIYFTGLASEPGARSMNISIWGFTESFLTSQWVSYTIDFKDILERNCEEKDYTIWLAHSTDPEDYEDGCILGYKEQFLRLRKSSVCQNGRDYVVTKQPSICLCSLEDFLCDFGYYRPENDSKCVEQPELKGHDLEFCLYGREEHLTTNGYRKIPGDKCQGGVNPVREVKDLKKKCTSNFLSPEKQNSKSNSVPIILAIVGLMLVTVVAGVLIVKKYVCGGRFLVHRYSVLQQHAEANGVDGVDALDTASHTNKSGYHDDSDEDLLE
Chain of UniProt Q9BSF4 (Q9BSF4 whole entry, looked up): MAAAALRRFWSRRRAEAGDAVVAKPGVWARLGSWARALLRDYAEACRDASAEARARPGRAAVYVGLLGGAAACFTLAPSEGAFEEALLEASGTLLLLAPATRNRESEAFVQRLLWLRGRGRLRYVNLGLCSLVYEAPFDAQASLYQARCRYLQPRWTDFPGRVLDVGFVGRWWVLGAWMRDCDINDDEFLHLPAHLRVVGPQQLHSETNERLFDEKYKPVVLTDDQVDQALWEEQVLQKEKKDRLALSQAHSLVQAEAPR
Chain of UniProt P40763 (P40763 whole entry, looked up): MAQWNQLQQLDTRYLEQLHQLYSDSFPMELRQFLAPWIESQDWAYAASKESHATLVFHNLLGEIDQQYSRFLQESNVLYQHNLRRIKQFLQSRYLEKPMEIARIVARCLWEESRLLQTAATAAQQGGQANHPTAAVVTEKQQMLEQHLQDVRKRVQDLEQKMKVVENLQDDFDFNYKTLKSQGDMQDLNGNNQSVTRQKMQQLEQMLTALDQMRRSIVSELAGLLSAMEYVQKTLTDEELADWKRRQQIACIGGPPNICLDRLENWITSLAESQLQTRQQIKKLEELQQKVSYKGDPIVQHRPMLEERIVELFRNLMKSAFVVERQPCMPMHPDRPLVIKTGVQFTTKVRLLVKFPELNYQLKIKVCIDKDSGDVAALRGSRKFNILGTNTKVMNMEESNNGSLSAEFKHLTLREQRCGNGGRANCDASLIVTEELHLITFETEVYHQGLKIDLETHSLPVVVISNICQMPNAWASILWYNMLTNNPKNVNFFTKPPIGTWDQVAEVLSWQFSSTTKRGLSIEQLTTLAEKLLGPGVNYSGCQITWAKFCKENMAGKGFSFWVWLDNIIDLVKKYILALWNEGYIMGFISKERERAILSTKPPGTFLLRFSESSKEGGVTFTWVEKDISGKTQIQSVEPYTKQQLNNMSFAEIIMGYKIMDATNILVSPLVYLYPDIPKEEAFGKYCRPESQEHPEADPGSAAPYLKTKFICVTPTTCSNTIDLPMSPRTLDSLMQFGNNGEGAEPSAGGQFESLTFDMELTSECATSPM
Chain of UniProt P56962 (P56962 whole entry, looked up): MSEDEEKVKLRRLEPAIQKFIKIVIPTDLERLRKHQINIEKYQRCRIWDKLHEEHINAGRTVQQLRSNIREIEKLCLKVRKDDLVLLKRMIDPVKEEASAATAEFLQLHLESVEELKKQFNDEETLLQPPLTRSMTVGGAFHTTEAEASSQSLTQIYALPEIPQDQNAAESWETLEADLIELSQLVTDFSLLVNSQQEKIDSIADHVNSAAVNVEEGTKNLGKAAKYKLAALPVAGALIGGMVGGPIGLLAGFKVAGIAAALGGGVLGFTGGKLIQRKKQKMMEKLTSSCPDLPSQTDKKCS
Chain of UniProt O43615 (O43615 whole entry, looked up): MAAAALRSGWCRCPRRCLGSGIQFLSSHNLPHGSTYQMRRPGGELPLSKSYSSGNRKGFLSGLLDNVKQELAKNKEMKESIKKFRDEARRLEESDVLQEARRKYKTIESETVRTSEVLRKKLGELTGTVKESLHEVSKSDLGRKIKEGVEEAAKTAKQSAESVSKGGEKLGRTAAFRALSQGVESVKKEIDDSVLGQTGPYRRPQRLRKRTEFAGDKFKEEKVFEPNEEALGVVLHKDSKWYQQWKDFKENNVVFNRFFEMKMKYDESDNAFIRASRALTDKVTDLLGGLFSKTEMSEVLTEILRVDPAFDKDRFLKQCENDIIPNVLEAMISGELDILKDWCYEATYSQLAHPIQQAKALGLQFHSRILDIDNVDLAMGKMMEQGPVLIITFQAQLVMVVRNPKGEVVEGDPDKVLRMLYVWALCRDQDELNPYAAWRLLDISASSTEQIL
Chain of UniProt O95772 (O95772 whole entry, looked up): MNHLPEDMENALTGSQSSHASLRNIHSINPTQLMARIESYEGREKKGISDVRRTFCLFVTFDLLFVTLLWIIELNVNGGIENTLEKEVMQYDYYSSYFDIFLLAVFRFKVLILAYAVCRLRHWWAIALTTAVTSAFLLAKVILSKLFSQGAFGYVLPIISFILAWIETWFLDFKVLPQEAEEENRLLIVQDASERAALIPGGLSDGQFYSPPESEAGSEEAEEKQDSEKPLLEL
Chain of UniProt O95926 (O95926 whole entry, looked up): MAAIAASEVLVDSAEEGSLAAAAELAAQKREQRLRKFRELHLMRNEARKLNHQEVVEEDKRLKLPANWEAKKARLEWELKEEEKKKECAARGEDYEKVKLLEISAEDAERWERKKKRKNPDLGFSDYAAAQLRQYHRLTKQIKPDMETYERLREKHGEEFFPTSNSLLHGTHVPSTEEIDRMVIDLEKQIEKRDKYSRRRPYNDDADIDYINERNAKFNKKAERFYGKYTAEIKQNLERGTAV

Compound in this assay: Cc1cc(Nc2cc(N3CCN(C)CC3)nc(Sc3ccc(NC(=O)C4CC4)cc3)n2)n[nH]1 [tozasertib]
Kind of assay: log2 fold change, soluble protein after heating vs DMSO (PISA); higher = thermal stabilisation; K562 cells, 10 uM, 30 min; active = over 0.2 and 3.5 SD of the protein, either way, in both replicates (recomputed). In outline: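 K562 cells at 2×10^6 cells/mL were treated with 10 μM compound for 30 min. Aliquots were heated for 3 min across 48°C-58°C, pooled, and extracted in PBS with 0.5% NP-40 at 4°C; soluble protein was the supernatant after 21,000xg for 90 min. Soluble protein was quantified by TMTpro 16plex LC-MS/MS with channel sums equalised, and reported as log2 fold change in thermal stability against DMSO controls, with values from duplicates.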
Regarding STAT5B (UniProt P51692), the log2 fold change is 0.129 (inactive).
For STAT3 (UniProt P40763), the log2 fold change is 0.073 (inactive).
Regarding STAM2 (UniProt O75886), the log2 fold change was 0.054 (inactive).
On to TIAL1 isoform 2 (UniProt Q01085), for which the log2 fold change was -0.023 (inactive).
On to SLC38A9 (UniProt Q8NBW4), for which the log2 fold change was 0.001 (inactive).
As for STAT5A (UniProt P42229), the log2 fold change was 0.119 (inactive).
Consider SNX5 (UniProt Q9Y5X3), for which the log2 fold change is -0.071 (inactive).
In the case of SMARCE1 (UniProt Q969G3), the log2 fold change was 0.091 (inactive).
As for SRSF3 (UniProt P84103), the log2 fold change was -0.027 (inactive).
Consider SMC5 (UniProt Q8IY18), for which the log2 fold change was 0.017 (inactive).
For SNX1 (UniProt Q13596), the log2 fold change was -0.054 (inactive).
As for TARBP1 (UniProt Q13395), the log2 fold change is -0.018 (inactive).
Take STX17 (UniProt P56962): the log2 fold change is -0.031 (inactive).
As for SMARCAD1 isoform 2 (UniProt Q9H4L7), the log2 fold change is 0.059 (inactive).
For the target TIMM10 (UniProt P62072), the log2 fold change was 0.053 (inactive).
For SPCS2 (UniProt Q15005), the log2 fold change was -0.015 (inactive).
Regarding SMAP2 (UniProt Q8WU79), the log2 fold change was 0.058 (inactive).
As for TK1 (UniProt P04183), the log2 fold change was -0.032 (inactive).
TIMM44 (UniProt O43615): the log2 fold change was -0.038 (inactive).
As for TIMM29 (UniProt Q9BSF4), the log2 fold change is 0.012 (inactive).
For the target SRI (UniProt P30626), the log2 fold change was 0.106 (inactive).
The result for SORT1 (UniProt Q99523) reads -0.001 (inactive); that for SLC7A6 (UniProt Q92536), -0.006 (inactive).
The result for SYF2 (UniProt O95926) reads -0.113 (inactive); that for STK25 (UniProt O00506), -0.027 (inactive).
The result for SYMPK (UniProt Q92797) reads 0.054 (inactive); that for SP1 (UniProt P08047), 0.037 (inactive); that for SSB (UniProt P05455), 0.048 (inactive).
Turning to STARD3NL (UniProt O95772), the log2 fold change was 0.03 (inactive).
As for SPG21 (UniProt Q9NZD8), the figure is 0.026 (inactive); as for SRP68 (UniProt Q9UHB9), 0.054 (inactive).
The result for TJP2 isoform 7 (UniProt Q9UDY2) reads 0.071 (inactive); that for SPPL2B (UniProt Q8TCT7), -0.032 (inactive).
The result for SRSF7 (UniProt Q16629) reads -0.005 (inactive); that for SNW1 (UniProt Q13573), -0.015 (inactive); that for TBC1D23 (UniProt Q9NUY8), -0.042 (inactive).
As to SLC30A7 (UniProt Q8NEW0), the log2 fold change was -0.05 (inactive).
